In the supplement of paper PMC11417369:
± gives the standard deviation of the averaged measurements. The full ranking holds about 25,000 sequences; the median of “ln(normalized median fluorescence intensity)” is about 10, and the highest 2% start at about 12. The list comes from a sample in which the highest values are over-represented; it also holds similar and randomly drawn sequences.

The sequences below were run on PfAP2-G AP2 domain (GST-tagged) (assay: gcPBM binding intensity (ln(normalized median fluorescence intensity)); higher = stronger DNA binding).
Outline: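 GST-tagged P. falciparum DNA-binding domains produced in E. coli were incubated for 1 h on an Agilent 4 × 180k array of primer-extended double-stranded 36-bp intergenic genomic probes with negative controls. Binding intensity is the highest Masliner-normalised natural-log median intensity across replicate spots of either probe orientation, with bound protein detected by Alexa488 anti-GST antibody at 488 nm.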

Sequence	gcPBM binding intensity (ln)
TATATTAATATGAAAAGTACACATTCTATATATATA [XGTACX_site929]	11.4 ± 0.91
TTATAATAATATAATACATGCATATATATTTAAATA [TGCATGCA_site903]	9.62 ± 0.12
ATATATATATATATGTGTACACAACAAAATAAAAAA [XGTACX_site7378]	11.7 ± 0.79
TAAAAATGGGAGGGGTGTACTACACAATAAAATTAT [XGTACX_site5641]	11.6 ± 0.95
ACTTTCAAGGATGTACGTACATATGTATTTTATAAC [XGTACX_site6714]	11.7 ± 0.91
TTATGATATATTTGTTGTACGCTTTTTTTATGAACT [XGTACX_site573]	11.8 ± 1.1
TTATTAAATTTTTTTTGTACTTATATATATATATAT [XGTACX_site2443]	11.2 ± 0.79
TGATAATAAGCATACACACACACACTAAAAAAAAAA [CACACA_site6478]	10.3 ± 0.43
TTTTGATCATCCAAAATATCTTCATCTGAACTACTA [CACACA_negctrl_site939]	9.84 ± 0.042
GTTCCATATATTACATGTACATATTTTTACATTTAA [XGTACX_site660]	11.2 ± 0.72
TAAAATGAAGGAATATGTACATAAATAAACATATAT [XGTACX_site6266]	11.2 ± 0.63
TTATTAAAAATGGTATGTACGCACATAATATATATA [XGTACX_site3230]	11.5 ± 0.71
TTATTTAAATAATATGTACACACATTTAAAAAATTA [CACACA_site8912]	11.6 ± 0.95
GAAAATACGTTTAATCGTACATATATATAATATATA [XGTACX_site4243]	11.1 ± 0.88
ATTTATATATATTTATGTACGTATTAATTTTTTTTT [XGTACX_site3877]	11.5 ± 0.88
ATTTAAAAAATATATTGTACATATTTTATTATGTTT [XGTACX_site2984]	11 ± 0.63
GTAAACAATTATGAACGTACATAAAATAAATGAACA [XGTACX_site7159]	11.3 ± 0.85
ATATATAAAATATATTGTACATTAACATATATATTT [XGTACX_site2055]	10.7 ± 0.43
ATATTTTCTAATCAATGTACTTATTCTACACATTAA [XGTACX_site5774]	11.3 ± 0.92
TATAAATTATATATTTGTACGTATATCACATATATA [XGTACX_site7053]	11.3 ± 0.84
TTACATGTAAAAGGTACACACATTATGTATACAAAT [CACACA_site1117]	11.4 ± 0.88
GAATATATATTCATATGTACACAATTTATGTATTAT [XGTACX_site4719]	11.4 ± 0.79
TACATATTTTTTATGTGTACATATTTTTTATGTGTA [XGTACX_site443]	11.4 ± 0.76
TGATCTTTACACATATTATATATATATAAAAAAAAA [XGTACX_negctrl_site360]	9.99 ± 0.26

Sequence	gcPBM binding intensity (ln)
AATATATTTATATAGTGTACATTTTTTATATATGTA [XGTACX_site8142]	11.3 ± 0.78
ATATATATAATTTGTACACACAAATATGCATATATA [CACACA_site3432]	11.3 ± 0.98
TATAATATATTTTAATGTACGTACATCCCGATTAAT [XGTACX_site7651]	11.7 ± 0.86
ATGAATATATATATTTGTACATATGTATATATATAT [XGTACX_site7527]	10.9 ± 0.54
ATTAAGTTCAAATGTAGTACGTGTAAAAAAAAAAAA [XGTACX_site1578]	11.4 ± 0.83
AAAGATATTTTTATCTCACACATATAATATATATAT [CACACA_site5478]	9.84 ± 0.16
ATAATAAGAAAAAAAAAAAAAAAAAAAAAAAAAAAA [TGCATGCA_negctrl_site377]	9.59 ± 0.58
ATACAGATAGGATGCACACATAATTCAAATACAATA [CACACA_site4531]	10.2 ± 0.13
ATAAAAATAAAAAGATGTACGTATTTTTTTTTTTTT [XGTACX_site5329]	11.6 ± 0.91
TACATATAAAAGTACACACACACACCCATATATATA [CACACA_site941]	11.6 ± 1.1
ATGCTTTTTTATAAAAGTACATAAAGTTTTTACACT [XGTACX_site7307]	11.3 ± 0.81
TTGTATTATTAAATTATAAAACCTATAATTATGGAT [GTGCAC_negctrl_site340]	9.68 ± 0.099
TATCCATTATTTAAAAGTACAAAAAACGATTTACAC [XGTACX_site2979]	11.3 ± 0.8
TACCTAATATGTTATACACACATTAGAAGTACATAT [CACACA_site5375]	11.6 ± 1.1
TACAGACATACATACACACATACATACAGACATACA [CACACA_site1941]	10.1 ± 0.3
GATAATGAATGATGCACACTAAAAATATTCTACAAC [CACACA_site3622]	10.185 ± 0.007
AAAAAAAAAAAAAGTACACACTTATAAAATATTATG [CACACA_site4639]	11.6 ± 1.1
TTTGTTAATATAAAAACACACAAAAATAACATAAAA [CACACA_site2619]	10.2 ± 0.22
TAATATAATAGAAGTGTACACACATATTTATGGGTG [CACACA_site9023]	11.6 ± 0.93
GATTTATACAAATATGTACACACTAATTATATATTA [CACACA_site8045]	11.5 ± 0.87
AATATATATTTGTGTACACATTATATATATATATAT [CACACA_site6103]	11.9 ± 1.1
CTTCCTTAGGAATGTACACACATATAAAATATGTTG [CACACA_site6355]	11.4 ± 0.84
TTTTCCTTTCACAATGGTACACAAATATACATGCAA [XGTACX_site7244]	11.2 ± 0.8
ATTTATATATATGTATGTACGTATGTGTGTATATGT [XGTACX_site7587]	11.4 ± 0.88

Sequence	gcPBM binding intensity (ln)
AAAATAATATATGTATGTACATATACACATATAGAA [XGTACX_site2218]	11.1 ± 0.59
CACAAAAGTAAGCACGCACACACAACATGAAATAAA [CACACA_site7938]	10.4 ± 0.18
GTATGTATGTATATATGTACACATTATTATTTAATG [XGTACX_site5802]	11.6 ± 1
TTTACATTTTAGGAAGTGCATATAATAAATACTATC	10.1 ± 0.2
ATATACACACAAAAACGTACACATATATATATGTAT [XGTACX_site2673]	11.7 ± 0.86
TTTTAAAGTTGTGAGCTTCATTTTTATTTATATGTA [CACACA_negctrl_site1505]	9.87 ± 0.057
TGTATAGTCTAAAGTTGTACAAAAAAAAAAAAAAAA [XGTACX_site5764]	11.3 ± 1
AAATTTTAATTAGACTGTACACATTTTAGAATAATT [XGTACX_site4819]	11.6 ± 0.92
TTATGCATAAAAGGTGGTACTCCGTATATACATTCT [XGTACX_site4354]	11.4 ± 0.65
ATAATAAATAAATAATGTACATATGAAAGAATAAAT [XGTACX_site8355]	11.1 ± 0.49
AAAATTAAAATACGTACACACCTTATCTTTTTGGCT [CACACA_site4311]	11.7 ± 1.1
TGTGTTAATATATGAAGTACACAATACACACTAATT [XGTACX_site5469]	11.4 ± 0.73
TATGATTCATAATAGTGTACGTAAAAATTGACTAGA [XGTACX_site5376]	11.7 ± 1
TATCTGTATATGTGTACACATATTCTTAACTCACGC [CACACA_site4255]	11.7 ± 1
ATTTTTTTATTTTTGTGTACTTATAAGAATATTAAT [XGTACX_site4850]	11.7 ± 1.1
ATATATATACTGTGTACACAAATATATATTATATAT [CACACA_site6104]	11.6 ± 0.84
ATATATATGGTCATTTGTACATATCGTGAGAGCTGC [XGTACX_site4117]	11 ± 0.49
ATACATACATATATATGTACTTATATTTTACACATT [XGTACX_site1688]	11.2 ± 0.75
AAAAAAAATAATAATACACACAATATGATATGTACA [CACACA_site850]	10.4 ± 0.17
AATGTATAATTATAATGTACAAATAATATATAATAT [XGTACX_site5407]	10.9 ± 0.4
AAATGTAATATAAATAGTACATATTAAATAAAATTA [XGTACX_site6917]	11.1 ± 0.88
ATAAAATAAAAAAGTAGTACACACTTCACGATATTT [XGTACX_site8289]	11.5 ± 0.84
CAAAAATAATTTAGGTGTACAAATTTGACAAAAAAA [XGTACX_site188]	11.7 ± 0.59
GATTTTAATGGGTGTACACATTTATTTATATAAAGT [CACACA_site5317]	11.7 ± 0.93

Sequence	gcPBM binding intensity (ln)
ACATAAATAATAAAAACACACATATGTACATATATA [CACACA_site1913]	11.3 ± 0.79
ATAAAATAAATATAACCACACACGAAAGAGAGAGAA [CACACA_site9075]	10.09 ± 0.057
AAAAAAAAAAGAAAAAGTACATACATACATATATAT [XGTACX_site6405]	11.3 ± 0.83
TTATTTTTTTATTCATGTACACAAGAACATTTCATT [XGTACX_site5744]	11.3 ± 0.67
TTTATGTAATATACATGTACAGAATATAAAATATAT [XGTACX_site6906]	11 ± 0.54
ATTCATAAAAAGAGGTGTACATTAATATAATATATA [XGTACX_site8283]	11.5 ± 0.95
AAACGTGCGTATATGTGTACGCATATATATATATAT [XGTACX_site5252]	11.6 ± 1
TTTTTATTTGGTTGTGTACACATATATATATATATA [CACACA_site5844]	11.6 ± 0.94
ATGAATATAAAATATACACACTTATATATCGAATGA [CACACA_site6240]	9.79 ± 0.13
GTTATAAAATATGGCACACAAAATGTAAGTAAATGA [CACACA_site1458]	10.5 ± 0.2
TGATAACCTCACAAATGTACGTACGGGGCTAGCATT [XGTACX_site4157]	11.4 ± 0.78
TTTTTTTTTTTTTTTTTTTTTTTGCTCAGTGTGGTA [CACACA_negctrl_site29]	9.95 ± 0.56
ATATAATAGAAGTGTACACACATATTTATGGGTGTA [CACACA_site5686]	11.5 ± 0.91
ATATATACGTATGAATGTATATTTGTTTGATTTTTT [CACACA_negctrl_site835]	9.88 ± 0.12
ATGAACATGTGACAATGTACATTTATATCTTAAGAA [XGTACX_site4960]	10.8 ± 0.43
TTTTTTTTCTCACAAAAAATAATTAACAAAAAGGAA [XGTACX_negctrl_site154]	10.2 ± 0.32
AAGAAAAAAGGGGACAAGGCATATCTATATATACAT [TGCATGCA_negctrl_site172]	10.7 ± 0.52
ATATTATCACAAGGTGGTACACAAAAAAAAAAAAAA [XGTACX_site8224]	11.4 ± 0.95
TATTATATTATGTGATGTACATATTTATATAGGCCC [XGTACX_site4746]	11.2 ± 0.8
ATTATTAAAATGATATGTACGCACATAATATACATA [XGTACX_site3236]	11.6 ± 0.94
CAAAGGAAATGGTGTACACAATTTTTCCTTTTTCGT [CACACA_site4800]	11.8 ± 1.2
TTAACAAAATTTCCGTGTACGTAAATAAGAACATAG [XGTACX_site7200]	11.8 ± 0.95
TTTTTTATTACTTTGTGTACTTACACAGAACCTTAT [XGTACX_site6038]	11.5 ± 0.88
